Records with an inconclusive call do not appear. Active and inactive are the calls of the source. The calls were made as follows: active = hit-call score of the fitted dose curve at least 0.9, where 1 is the maximum; inconclusive = response in the unintended direction; inactive = score below 0.9.
The compounds below were run against Nuclear receptor subfamily 4 group A member 2 (Homo sapiens) (UniProt P43354) (assay: ATG_NURR1_TRANS: Attagene TRANS-FACTORIAL HepG2 Assay for human Nuclear Receptor Related Protein 1 (NURR1) (AID 2282985)). Conditions: HepG2 Attagene TRANS reporter, mRNA readout.
Experimental: ATG_TRANS is a cell-based, multiplexed-readout assay that uses HepG2, a human liver cell line, with measurements taken at 24 hours after chemical dosing in a 24-well plate.ATG_NURR1_TRANS is one of 30 assay component(s) measured or calculated from the ATG_TRANS assay. It is designed to make measurements of mRNA induction, a form of inducible reporter, as detected with fluorescence intensity signals by Reverse transcription polymerase chain reaction (RT-PCR) and Capillary electrophoresis technology.Data from the assay component ATG_NURR1_TRANS was analyzed into 1 assay endpoint. This assay endpoint, ATG_NURR1_TRANS, was analyzed in the positive analysis fitting direction relative to DMSO as the negative control and baseline of activity. Using a type of inducible reporter, measures of mRNA for gain-of-signal activity can be used to understand the reporter gene at the transcription factor-level as they relate to the gene NR4A2. Furthermore, this assay endpoint can be referred to as a primary readout, because this assay has produced multiple assay endpoints where this one serves a reporter gene function. To generalize the intended target to other relatable targets, this assay endpoint is annotated to the nuclear receptor intended target family, where the subfamily is orphan.
Human liver HepG2 cells are transiently transfected with multiple reporter transcription units (MRTUs) in 6-well plates using FuGene 6 reagent (Roche; 3 ml FuGene/1 mg DNA). The MRTU constructs are regulated by a cis-regulating element (promoter). […] A major difference between the CIS and TRANS system is that in CIS activities of endogenous TFs are measured, whereas the TRANS assay evaluates changes in activities of exogenous, chimeric NR-Gal4 proteins. […] At the end of 24 hour incubation, total RNA was isolated using TriZol reagent (Invitrogen). The isolated RNA is then reverse-transcribed using oligo(dT) primer and Mo-MLV reverse transcriptase (Invitrogen) with DNAse I (Ambion) treatment for 30 min. The one-tenth of the produced cDNA was amplified by PCR using Taq DNA polymerase (Invitrogen) and two reporter sequence-specific primers. The PCR products were fluorescently labeled by primer extension with 6-arboxyfluorescein (6-FAM) 5'-labeled reporter sequence-specific primer (2 min at 95 C, 20 s at 68 C and 10 min at 72 C) and these products were digested with 5U of HpaI (New England Biolabs) for 2h at 37 C. The fragments were purified using Qiaquick PCR columns (Qiagen), analyzed on an ABI 3130xL genetic analyzer (Applied Biosystems) with peak positions identified by using a set of X-rhodamine (ROX)-labeled MapMarker1000 molecular weight standards (BioVentures). The raw capillary electrophoresis data was processed using Attagraph software (Attagene).

Sequence of Nuclear receptor subfamily 4 group A member 2 (Homo sapiens) (P43354 whole entry, looked up): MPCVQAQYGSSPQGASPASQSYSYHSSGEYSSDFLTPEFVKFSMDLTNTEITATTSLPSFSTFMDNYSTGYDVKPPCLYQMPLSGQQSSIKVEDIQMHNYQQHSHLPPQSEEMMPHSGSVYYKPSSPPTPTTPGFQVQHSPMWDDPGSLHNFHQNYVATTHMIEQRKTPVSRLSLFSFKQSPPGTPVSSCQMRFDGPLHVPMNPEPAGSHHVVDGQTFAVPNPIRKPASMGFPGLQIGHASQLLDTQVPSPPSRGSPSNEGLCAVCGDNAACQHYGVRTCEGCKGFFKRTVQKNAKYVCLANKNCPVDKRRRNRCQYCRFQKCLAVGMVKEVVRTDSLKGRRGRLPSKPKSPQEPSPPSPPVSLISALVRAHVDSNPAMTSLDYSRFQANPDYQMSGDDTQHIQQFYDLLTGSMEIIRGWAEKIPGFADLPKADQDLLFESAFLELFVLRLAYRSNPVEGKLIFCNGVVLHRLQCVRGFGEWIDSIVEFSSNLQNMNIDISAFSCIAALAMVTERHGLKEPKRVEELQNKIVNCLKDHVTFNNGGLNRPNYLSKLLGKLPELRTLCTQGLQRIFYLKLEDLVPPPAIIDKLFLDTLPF

SMILES	outcome	AC50
Cc1cc(-n2nc3ccc(Cl)cc3n2)c(O)c(C(C)(C)C)c1	inactive	
CC1=C(CC=O)C(C)(C)CCC1	inactive	
CC(=O)Nc1c(I)c(NC(C)=O)c(I)c(C(=O)O)c1I	inactive	
Cc1cc(O)cc(C)c1Cl	inactive	
CN1CCCC1	inactive	
CC1(C)S[C@@H]2[C@H](NC(=O)[C@H](N)c3ccccc3)C(=O)N2[C@H]1C(=O)O	inactive	
C=C(C)C(=O)OCCCCCC	inactive	
CC(C)CC(=O)CC(C)CC(C)C (stereo not given)	inactive	
O=C(O)/C=C/C(=O)O	inactive	
COC(=O)/C=C\C(=O)OC	inactive	
c1cc[c]([Bi]([c]2ccccc2)[c]2ccccc2)cc1		37.9 µM (active)
CC(C)(C)NC(=O)[C@@H]1CN(Cc2cccnc2)CCN1C[C@@H](O)C[C@@H](Cc1ccccc1)C(=O)N[C@H]1c2ccccc2C[C@H]1O	inactive	
O=C(OCc1ccccc1)c1ccccc1	inactive	
Cc1ccccc1S(N)(=O)=O	inactive	
CCCCCCC1CCC(=O)O1 (stereo not given)	inactive	
C[C@H]1C[C@H]2[C@@H]3CCC4=CC(=O)C=C[C@]4(C)[C@@]3(F)[C@@H](O)C[C@]2(C)[C@@]1(O)C(=O)CO	inactive	
CCCC(=O)OC/C=C(\C)CCC=C(C)C	inactive	
C/C=C(\C)C(=O)OCC/C=C\CC	inactive	
OCCc1ccccn1	inactive	
COCCCN	inactive	

SMILES	outcome	AC50
Oc1ccc(Cl)cc1C1CCCC1		8.65 µM (active)
CCCCCCOC(=O)CCCCCCCC(=O)OCCCCCC	inactive	
OCCOCCOCCOCCOCCO	inactive	
CCCCCCCC#N	inactive	
CC/C=C\CC/C=C/C(OCC)OCC	inactive	
CN(C)Cc1cc(C(C)(C)C)c(O)c(C(C)(C)C)c1		29.1 µM (active)
F[B-](F)(F)F	inactive	
O=C1CCCCCCCCCCCCCC1		25.7 µM (active)
CCO[Si](OCC)(OCC)c1ccccc1	inactive	
Clc1ccc(Sc2cc(Cl)c(Cl)cc2Cl)cc1	inactive	
CCCC(=O)OC	inactive	
Nc1ccc(S(=O)(=O)Nc2cnc3ccccc3n2)cc1	inactive	
Nc1nnc(-c2ccc([N+](=O)[O-])o2)o1	inactive	
CCCOCCC	inactive	
CCCc1c(OCCCCc2nn[nH]n2)ccc(C(C)=O)c1O		50.4 µM (active)
CC1=C(CC(=O)O)c2cc(F)ccc2/C1=C\c1ccc(S(C)=O)cc1 (stereo not given)	inactive	
CC/C=C/CCO	inactive	
CCCCCC[C@@H](O)C/C=C\CCCCCCCC(=O)O		108 µM (active)
CN(C)c1ccc(C(c2ccccc2)c2ccc(N(C)C)cc2)cc1	inactive	
COc1ccccc1OCC(O)CO (stereo not given)	inactive	

— PubChem BioAssay (EPA / NIEHS)
